Assay results taken from PubChem BioAssay (EPA / NIEHS).
The source made the active and inactive calls. How the source made its calls: active means hit-call score of the fitted dose curve at least 0.9, where 1 is the maximum; inactive means score below 0.9.

Assay: APR_HepG2_StressKinase_1hr: Apredica 1-hour HepG2 Assay for Stress Kinase (AID 2282906)
Conditions: HepG2 stress kinase (phospho-c-Jun) imaging, actives raise or lower the signal
Protocol: APR_HepG2_1hr is a cell-based, multiplexed-readout assay that uses HepG2, a human liver cell line, with measurements taken at 1 hour after chemical dosing in a 384-well plate.APR_HepG2_StressKinase_1hr is one of 10 assay component(s) measured or calculated from the APR_HepG2_1hr assay. It is designed to make measurements of enzyme activity, a form of enzyme reporter, as detected with fluorescence intensity signals by HCS Fluorescent Imaging technology.Data from the assay component APR_HepG2_StressKinase_1hr was analyzed into 1 assay endpoint. This assay endpoint, APR_HepG2_StressKinase_1hr, was analyzed with bidirectional fitting relative to DMSO as the negative control and baseline of activity. Using a type of enzyme reporter, measures of protein for gain or loss-of-signal activity can be used to understand the signaling at the pathway-level as they relate to the gene . Furthermore, this assay endpoint can be referred to as a primary readout, because this assay has produced multiple assay endpoints where this one serves a signaling function. To generalize the intended target to other relatable targets, this assay endpoint is annotated to the cell cycle intended target family, where the subfamily is stress response.
Cells were treated with dimethyl sulfoxide (DMSO) as a solvent control at a final concentration of 0.5% v/v or with compounds in DMSO with a resulting final DMSO concentration of 0.5% v/v. Compound treatment was done at concentrations of 0.39, 0.78, 1.56, 3.12, 6.24, 12.5, 25, 50, 100, and 200 uM in duplicate on each plate. Cells were treated with compounds for 1, 24, or 72 hr. Carbonyl […] m-chloro-phenylhydrazone (CCCP) and taxol were used as positive controls for mitochondrial function and cytoskeletal stability, respectively; DMSO served as the negative control for this experiment. Cells were fixed by the direct addition of 50 uL formaldehyde in Hank's Balanced Salt Solution (HBSS) to a final concentration of 3.7%. After incubation in the fixation medium for 30 min at room temperature (293-298 K), cells were rinsed twice with HBSS and treated with cell permeabilization buffer (16 uL of 0.5% Triton X-100) for 10 min at room temperature (293-298 K) before labeling. For mitochondrial membrane potential and mitochondrial measurements, pre-fixed cells were incubated with 50 uL of MitoTracker Red CMXRos (Invitrogen) at a concentration of 250 nM for 30 min before fixation. In the remaining cases, post-fixed cells were labeled by incubation with a multiplexed mixture of primary antibodies in HBSS for 60 min at room temperature (293-298 K) to detect immunoreactivity of c-Jun (1:500), phospho-histone H3 (1:100), phospho-histone H2A.x (1:200), p53 (1:400), alpha-tubulin (1:200) and Hoechst 33342 (2 ug/mL). Cells were labeled for multiplexed imaging on two separate plates: a) Hoechst 33342, MitoTracker Red, phospho-histone H3, and alpha-tubulin, and b) Hoechst 33342, phospho-histone H2A.x, and c-Jun. A final rinse with HBSS (50 uL) was performed before analysis. The primary and secondary antibodies for the proteins were phospho-histone H3 (rabbit anti-phospho-histone H3 and FITC-donkey anti-rabbit IgG), phospho-histone H2A.x (mouse anti-phospho-histone H2A.x and FITC-donkey anti-mouse IgG), c-Jun (rabbit anti-phospho-c-Jun and Cy3-donkey anti-rabbit IgG), p53 (sheep anti-p53 and Cy5-donkey anti-sheep IgG), alpha-tubulin (mouse anti-alpha-tubulin and Cy5-donkey anti-mouse IgG). These antibodies are available as the CellCiphr HepG2 assay kit (Millipore).Digital images of each well were captured using a Cellomics ArrayScan VTI (Thermo Scientific Cellomics) (0.8 NA objective, 0.63x optical coupler, and XF-93 filter set) at 20x magnification. The images were acquired using the autofocus feature of the ArrayScan instrument, which entails the following steps. First, the camera focuses on channel 1 (Hoechst 33342), where nuclei are identified. Second, a Z offset of 1 um is used for capturing mitochondria (MitoTracker Red). […]

Row | Structure (SMILES) | outcome
1 | C[N+]1(C)CCCCC1 | inactive
2 | CCc1cccc(C)c1N(C(=O)CCl)C(C)COC (stereo not given) | inactive
3 | CCCCOC(=O)[C@@H](C)Oc1ccc(Oc2ccc(C#N)cc2F)cc1 | inactive
4 | CCOP(=O)(OCC)Oc1cc(C)nc(C(C)C)n1 | inactive
5 | FC(F)C(F)(F)OCC(Cn1cncn1)c1ccc(Cl)cc1Cl (stereo not given) | inactive
6 | CSc1nnc(C(C)(C)C)c(=O)n1N | inactive
7 | Nc1c(Cl)cc([N+](=O)[O-])cc1Cl | inactive
8 | CCNc1nc(Cl)nc(NC(C)(C)C#N)n1 | inactive
9 | CC(COc1ccc(Oc2ccccc2)cc1)Oc1ccccn1 (stereo not given) | inactive
10 | COc1cc(OC)nc(Sc2cccc(Cl)c2C(=O)O)n1 | inactive
11 | Cc1ccn2nc(S(=O)(=O)Nc3c(F)cccc3F)nc2n1 | inactive
12 | CCC(CC)Nc1c([N+](=O)[O-])cc(C)c(C)c1[N+](=O)[O-] | inactive
13 | S=C1NCCN1 | inactive
14 | CCc1cccc(CC)c1N(COC)C(=O)CCl | inactive
15 | CN1COCN(Cc2cnc(Cl)s2)C1=N[N+](=O)[O-] | inactive
16 | Cc1nn(-c2cc(NS(C)(=O)=O)c(Cl)cc2Cl)c(=O)n1C(F)F | inactive
17 | Nc1nc(N)nc(NC2CC2)n1 | inactive
18 | CCCSP(=O)(OCC)Oc1ccc(Br)cc1Cl (stereo not given) | inactive
19 | CCOP(=O)(NC(C)C)Oc1ccc(SC)c(C)c1 (stereo not given) | inactive
20 | CCc1cnc(C2=NC(C)(C(C)C)C(=O)N2)c(C(=O)O)c1 (stereo not given) | inactive

Row | Structure (SMILES) | outcome
21 | CCC(=O)Nc1ccc(Cl)c(Cl)c1 | inactive
22 | CNC(=O)Oc1cccc2c1OC(C)(C)O2 | inactive
23 | COP(=O)(OC)SCn1c(=O)oc2cc(Cl)cnc21 | inactive
24 | CON=C(C(=O)OC)c1ccccc1CON=C(C)c1cccc(C(F)(F)F)c1 | inactive
25 | COP(=O)(OC)OC(Br)C(Cl)(Cl)Br (stereo not given) | inactive
26 | CC(C)[C@H](C(=O)O[C@H](C#N)c1cccc(Oc2ccccc2)c1)c1ccc(Cl)cc1 | inactive
27 | N#CSCSC#N | inactive
28 | CCCCSP(=O)(SCCCC)SCCCC | inactive
29 | O=C(O)c1cc(Oc2ccc(C(F)(F)F)cc2Cl)ccc1[N+](=O)[O-] | inactive
30 | C#CC(C)(C)NC(=O)c1cc(Cl)cc(Cl)c1 | inactive
31 | CC(C1CC1)C(O)(Cn1cncn1)c1ccc(Cl)cc1 (stereo not given) | inactive
32 | CCOC(=O)CC(SP(=O)(OC)OC)C(=O)OCC (stereo not given) | inactive
33 | CCOP(=S)(OCC)Oc1ccc2c(C)c(Cl)c(=O)oc2c1 | inactive
34 | CCOP(=O)(SC(C)CC)N1CCSC1=O (stereo not given) | inactive
35 | O=c1ccc(=O)[nH][nH]1 | inactive
36 | CNC(=O)ON=C(C)SC | inactive
37 | CNC(=O)ON=C(SC)C(=O)N(C)C | inactive
38 | CCCSP(=O)(OCC)SCCC | inactive
39 | C=C(C)[C@H]1Cc2c(ccc3c2O[C@@H]2COc4cc(OC)c(OC)cc4[C@@H]2C3=O)O1 | inactive
40 | CCCCOC(=O)c1ccccc1C(=O)O | inactive
